Screening data: PubChem, National Center for Advancing Translational Sciences (NCATS)
AMA1 RON2 block – qHTS for Inhibitors of AMA1-RON; Towards Development of Antimalarial Drug Lead: Primary Screen | Plasmodium falciparum AMA1 (3D7) - RON2 peptide interaction | AlphaScreen AMA1-biotinylated RON2 peptide binding | Potency, µM (top dose mostly 58.2 µM), hits mostly inhibitors | hit rate 0.2% among 360,000 | AID 720542, 2013; further: nearly all actives have a fitted effect of over 45% in size
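AMA1 (3D7) with his tag at 25 nM final met compounds first, then biotinylated RON2 peptide at 25 nM; detection used donor plus acceptor beads, 10 µg/mL apiece, read by AlphaScreen after 30 min at room temperature.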
HCV inh – qHTS Assay for Inhibitors of Hepatitis C Virus (HCV); Huh7.5.1 HCVcc-Cre infection, luciferase reporter, 44 h; Potency, µM (top dose mostly 41.8 µM), usual class: inhibitors; hit rate 3.4% among 340,000
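Cells seeded at 1,000/well and cultured 4 h, then compounds added followed by HCVcc-Cre virus (~0.5 moi). After 44 h further culture, luciferase substrate was added, plates held 15 min at room temperature, and luminescence read for 15 sec.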
AmpC inh no detg – qHTS Inhibitors of AmpC Beta-Lactamase (assay without detergent); AmpC nitrocefin hydrolysis, absorbance 480 nm, 0.0001% Triton; Potency, µM (top dose mostly 57.1 µM), hits mostly inhibitors; hit rate 0.52% among 330,000; AID 485341, 2010; further: nearly all actives have a fitted effect of over 20% in size
Target sequence (P00811 whole entry, looked up): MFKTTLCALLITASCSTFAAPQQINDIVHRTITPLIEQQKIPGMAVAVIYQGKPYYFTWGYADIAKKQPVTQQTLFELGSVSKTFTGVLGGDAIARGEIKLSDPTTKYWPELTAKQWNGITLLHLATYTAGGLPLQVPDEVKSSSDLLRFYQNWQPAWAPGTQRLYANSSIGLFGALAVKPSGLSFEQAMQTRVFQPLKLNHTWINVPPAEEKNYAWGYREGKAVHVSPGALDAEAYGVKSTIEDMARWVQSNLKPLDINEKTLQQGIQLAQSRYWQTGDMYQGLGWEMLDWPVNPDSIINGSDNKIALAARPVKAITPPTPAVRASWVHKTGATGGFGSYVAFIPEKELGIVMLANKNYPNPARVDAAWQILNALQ
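20 mM phosphate pH 7.0 + 0.01% (detergent screen) or 0.0001% Triton X-100; 5.3 nM AmpC reagent; cpd preinc 15 min RT; nitrocefin (800 uM stock) to start; A480 q20 s × 4 min; Activity was normalised to no-enzyme and no-compound control wells.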
AmpC detergent – qHTS Inhibitors of AmpC Beta-Lactamase (assay with detergent); AmpC hydrolysis of nitrocefin, absorbance 480 nm, 0.01% Triton; hit rate 0.041% among 370,000; P00811; Potency, µM (doses to about 114 µM), actives largely listed as inhibitors; further: nearly all actives have a fitted effect of over 25% in size
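20 mM phosphate pH 7.0 + 0.01% (detergent screen) or 0.0001% Triton X-100; 5.3 nM AmpC reagent; cpd preinc 15 min RT; nitrocefin (800 uM stock) to start; A480 q20 s × 4 min; Activity was normalised to no-enzyme and no-compound control wells.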
Pf growth 48h – Primary qHTS for delayed death inhibitors of the malarial parasite plastid, 48 hour incubation; AID 504832, 2011; Potency, µM (titrated, usually from 28.7 µM), most hits filed as inhibitors; hit rate 5.9% among 310,000; P. falciparum luciferase growth in erythrocytes, 48 h
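In quantitative HTS format, infected erythrocytes bearing luciferase-reporter parasites were treated for a single generation at 37 C. Luminescence after adding detection reagent served as the growth measure.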
Pf growth 96h – Primary qHTS for delayed death inhibitors of the malarial parasite plastid, 96 hour incubation; Potency, µM (series often up to 28.7 µM), usual class: inhibitors; AID 504834, 2011; P. falciparum luciferase reporter growth, 96 h; hit rate 6.9% among 320,000
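P. falciparum expressing integrated firefly luciferase, in erythrocytes at 2% hematocrit, 0.05% parasitemia, incubated with compounds 96 h at 37 C, 5% CO2. Growth inhibition read as loss of luminescence; two-generation exposure targets delayed-death apicoplast inhibitors.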
Numbers stand for hits; – = inactive; ? = inconclusive; · = no result shown; [ ] = another dose, or the depositor's remark. A selection: hits, their analogues and other compounds. The true share with any hit is near 11%. The call rests on the fitted dose curve; in most records, active means well fitted curve in the direction sought with a large enough effect; inconclusive means small, poorly fitted or top-dose-only effect, or another doubt; inactive means no such curve, though single readings can be large; an effect the other way counts as inactive or inconclusive.

SMILES	AMA1 RON2 block	HCV inh	AmpC inh no detg	AmpC detergent	Pf growth 48h	Pf growth 96h
CCCN1CCC(N2CCN(c3cccc(C(F)(F)F)c3)CC2)CC1	–	11.2µM	–	–	?	–
COCCn1c(SCC(=O)Nc2cc(Cl)ccc2OC)nc2c([nH]c3ccccc32)c1=O	·	·	·	–	·	·
COc1ccc(C(c2c(NC(=O)c3ccco3)sc(C)c2C)N2CCOCC2)cc1OC (stereo not drawn)	–	?	–	–	2.6µM	4.7µM
COC(=O)c1ccc(OC)c(CSc2nnc(-c3ccc(C)cc3)o2)c1	–	–	·	·	·	·
O=C(NC1CCCCC1)C(c1cccs1)N(Cc1cccs1)C(=O)c1ccco1 (stereo not drawn)	–	–	–	–	15µM	·
COc1ccc(OC)c(NC(=O)C(=O)c2cn(CC(=O)N3CCCC3)c3ccccc23)c1	–	?	–	–	9.28µM	4.65µM
O=C(c1ccco1)N1CCN(C(c2ccc(Cl)cc2)c2nnnn2Cc2ccccc2)CC1 (stereo not drawn)	–	–	–	–	12µM	10µM
Cc1c(CC(=O)N2C[C@H]3C[C@@H](C2)c2cccc(=O)n2C3)c(=O)oc2cc3occ(C(C)(C)C)c3cc12	–	–	–	?	–	8.3µM
Cc1ccc(NC(=O)c2ccc(N3CCCC3=O)cc2)cc1S(=O)(=O)N1CCCCC1	–	?	–	–	?	0.37µM
COc1ccc(NC(=O)CSc2ccc3c4c(cccc24)C(=O)c2ccccc2-3)cc1	–	?	–	–	?	?
COc1ccc(CCNC(=O)c2cccc(S(=O)(=O)N3CCCC3)c2)cc1OC	–	–	–	?	?	?
CCCOc1ccc(C(=O)NNC(=S)NC(=O)CC)cc1	–	?	–	?	?	15µM
Cc1c(C)c2c(OCC(=O)NCc3ccco3)cc3c(c2oc1=O)CCC(C)(C)O3	–	–	–	–	–	–
CCCCN(CC)CCNC(=O)Cn1c(=O)c2cccn2c2cccnc21	·	·	·	–	·	·
CCc1ccccc1Nc1nn2c(=O)c3ccc(C(=O)NCCC4=CCCCC4)cc3nc2s1	·	·	·	–	·	·
COc1cc2c(cc1OC)CN(C(=O)c1ccncc1)CC2	–	–	–	–	·	–
COc1ccc(S(=O)(=O)N2CCCC2CNC(=O)C(=O)NCCc2ccccc2)cc1 (stereo not drawn)	–	?	–	?	?	?
CC(NC(=O)c1ccccc1NC(=O)CN1CCN(c2ccccc2O)CC1)c1ccccc1 (stereo not drawn)	–	?	–	–	5.9µM	13µM
Cc1cc(-c2onc(C)c2C(=O)Nc2ccc(C(F)(F)F)cc2)no1	–	–	–	–	–	–
Cc1ccc(-n2c(C)cc(C(=S)N3CCOCC3)c2C)cc1C	–	?	–	?	?	10µM
CC(C)CC(NC(=O)C(Cc1ccc(OCc2ccccc2)cc1)NC(=O)OC(C)(C)C)C(N)=O (stereo not drawn)	–	?	7.1µM	–	–	–
COc1ccc(OCCCC(=O)NC(C)c2ccccc2)cc1 (stereo not drawn)	–	–	–	–	·	9.3µM
COc1cc(NC(=O)c2noc3c2CCc2ccccc2-3)cc(OC)c1OC	·	·	·	–	·	·
Cc1[nH]c2ccc(C(=O)OCCN(C)C)cc2c1C	–	–	–	–	–	4.65µM
Cc1ccccc1NC(=O)c1c(C)oc2ccc(O)c(CN3CCCC3)c12	·	·	·	–	·	·
SMILES	AMA1 RON2 block	HCV inh	AmpC inh no detg	AmpC detergent	Pf growth 48h	Pf growth 96h
CN(C)c1ccc(NC(=O)C[n+]2ccccc2)cc1	–	–	–	–	–	–
CC(CSC(=O)c1ccccc1)C(=O)N1C[C@@H](Sc2ccccc2)C[C@H]1C(=O)O (stereo partly drawn)	·	·	·	·	–	–
CCOc1ccccc1CNC(=O)c1cccn1-c1nnc(N2CCCC2)s1	·	·	·	–	·	·
CC(=O)c1cc(C)c(OC(=O)c2ccccc2)c(C)c1	–	–	·	·	·	·
CCN1C(=O)[C@@H]2[C@@H](c3ccc(-c4cccc(Cl)c4)c(OC)c3)N3CCCC[C@@]3(C(=O)OC)[C@@H]2C1=O	–	–	–	–	10µM	3.7µM
Cc1oc2c(c1C(=O)NCc1ccccc1)CCCC2	–	–	–	–	–	–
CC(Oc1ccc(Cl)cc1Cl)c1nc(-c2ccc(NC(=O)c3ccco3)cc2)no1 (stereo not drawn)	–	?	–	–	·	0.93µM
CN1CCN(c2ccccc2NC(=O)c2ccc(N3CCCCC3)c([N+](=O)[O-])c2)CC1	–	?	–	–	13µM	?
NC(=O)c1cc(S(=O)(=O)NCC2CCC(C(=O)Nc3cccc(Cl)c3)CC2)cs1 (stereo not drawn)	·	·	·	–	·	·
COC(=O)c1sc2ccccc2c1NC(=O)c1ccc(S(=O)(=O)N2CCCCC2C)cc1 (stereo not drawn)	–	–	–	–	14.7µM	13.1µM
COc1cc(NC(=O)c2cc(-c3cccc(O)c3)on2)cc(OC)c1OC	–	11.2µM	–	–	·	–
COc1ccc(-c2c3c(=O)n(C)c(=O)n(C)c3cn2-c2ccccc2O)cc1	–	?	–	–	?	?
CC(=O)c1cccc(Nc2nc(-c3ccccc3)cs2)c1	–	2.5µM	–	–	–	?
NCCc1nnc(SCc2ccc(Cl)cc2)o1	·	·	·	–	·	·
CCOC(=O)c1[nH]c2c(c1-c1ccccc1)C(=O)CC(c1ccc(OC)c(OC)c1)C2 (stereo not drawn)	–	?	–	?	?	10µM
Cc1ccc(NC(=O)Cn2c(-c3nonc3N)nc3ccccc32)cc1Cl	·	·	·	–	·	·
COc1cc(OC)c(OC)cc1CNC(=O)c1ccc(S(=O)(=O)N2CCCCC2)cc1	–[11.6 µM]	?	–	?	9.3µM	5.2µM
CN(CCc1ccccc1)C(=O)c1ccc(NC(=O)Cc2ccc(NC(=O)C3CCN(C(=O)CCc4ccccc4)CC3)cc2)cc1	–	25.1µM	·	·	·	·
CC1CN(Cc2cc(=O)n3ccsc3n2)CC(C)O1 (stereo not drawn)	–	–	–	–	–	12µM
Cc1ccc(C(=O)N[C@H](C(=O)OCC(=O)NC2CCS(=O)(=O)C2)C(C)C)cc1 (stereo partly drawn)	–[11.6 µM]	–	–	–	–	–
COc1cc(CCN2C(=O)c3cccc4cccc(c34)C2=O)c(S(=O)(=O)N2CCC(C)CC2)cc1OC	–	–	–	–	6.6µM	?
CCN(C(=O)COC(=O)C12CC3CC(CC(O)(C3)C1)C2)c1c(N)n(Cc2ccccc2)c(=O)[nH]c1=O	–	–	·	·	·	·
Cc1oc(-c2cccc(F)c2)nc1CN1CCCCC1CCc1ccccn1 (stereo not drawn)	–	–	–	–	13.1µM	?
COc1cc2c(cc1NCc1ccccn1)oc1ccccc12	–	?	–	–	–	·
C#CCOCCOCCOCCNc1nc(N2CCN(C(=O)C(Cc3ccc(O)cc3)n3cc(C(N)CC(C)C)nn3)CC2)nc(N2CCN(C(=O)C(Cc3cc4ccccc4[nH]3)n3cc(C(N)Cc4ccc(O)cc4)nn3)CC2)n1 (stereo not drawn)	·	·	–	–	?	13µM
CC(C(=O)NCc1cccc(Br)c1)n1ncn2cccc2c1=O (stereo not drawn)	·	·	·	–	·	·
